# Source: PubChem
# An excerpt weighted towards active compounds, which were near 4% of everything screened.
# D1 PAM: enhances dopamine response at the human D1 receptor; potentiation, % at 10 µM; HEK293 TREx D1 cells, calcium flux, dopamine EC20 potentiation; hit rate 0.036% among 360,000; in the data active = potentiation above about 30%; also: 0% is about no effect
# D1 antag: blocks dopamine activation of the human D1 receptor | AID 504652 | hit rate 3.2% among 360,000 | HEK293 TREx D1 cells, calcium flux, dopamine EC80; stronger effect = lower value | activity change, negative = inhibition, % at 10 µM | P21728; in the data active = activity change below about -30%; also: % is scaled to controls: 0 for no effect and ±100 for the full control effect
#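 Kinetic fluorescence of a calcium dye serves as the read-out. D1-expressing Hek293 Trex cells, induced overnight at 30 C, are exposed to compound for 180 s before an EC80 dopamine addition, then read 180 s further.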
# TRHR ag: TRH receptor (human) agonism; P34981; TRHR cells, calcium flux fluo-8, FDSS agonist mode; activation, % at 2 µM; hit rate 0.18% among 360,000; AID 493084; also: 0% is about no effect
# Target sequence (P34981 whole entry, looked up): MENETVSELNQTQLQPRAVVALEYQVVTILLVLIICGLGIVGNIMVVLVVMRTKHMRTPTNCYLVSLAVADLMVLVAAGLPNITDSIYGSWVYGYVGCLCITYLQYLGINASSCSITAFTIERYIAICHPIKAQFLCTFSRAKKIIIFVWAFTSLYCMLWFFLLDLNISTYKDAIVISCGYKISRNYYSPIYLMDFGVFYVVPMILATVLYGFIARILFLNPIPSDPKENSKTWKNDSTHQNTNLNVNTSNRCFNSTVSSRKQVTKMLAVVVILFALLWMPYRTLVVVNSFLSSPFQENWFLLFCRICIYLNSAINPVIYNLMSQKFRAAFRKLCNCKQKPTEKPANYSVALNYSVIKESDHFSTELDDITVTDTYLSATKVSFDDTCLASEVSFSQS
#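 Agonist-mode FDSS calcium read (Ex 480/Em 530, 1 s cycles) in 1536-well TRHR cells with fluo-8 dye, after 10-cycle baseline and 23 nL compound addition; TRH at EC20 (10 nM final) added afterwards for the enhancer phase.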
# D1 ag: human D1 receptor agonism; P21728; HEK293 T-REx D1 cells, calcium flux, agonist mode; activation, % at 2 µM; hit rate 1% among 360,000; AID 504660; also: 0% is about no effect
#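 Inducible HEK293 T-REx D1 cells, force-coupled to calcium signalling, were plated at 4000 cells/well with tetracycline and held overnight at 30 C. After no-wash calcium dye loading, compound-evoked calcium rise over 180 s flagged agonists.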
# GRP78 ERSR act: inducers of ER stress response in human glioma cells | hit rate 0.02% among 420,000 | Potency, µM, inactives show top-dose activation, usual class: activators | AID 602332 | U87-MG GRP78 promoter luciferase reporter, 16 h; active = well fitted activation curve with a large enough effect; also: potency is read from the fitted curve at half-maximal effect; series mostly up to about 76 µM; % of control where 0% means no effect; nearly all actives have a fitted effect of over 35% in size
#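 Stably transfected U87-MG glioma cells carrying a GRP78-based luciferase sensor; 16 h compound incubation. Luminescence end-point read 10 min after Bright-Glo addition at room temperature.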
# TRHR enhancer: allosteric enhancers of human TRH receptor; P34981; TRHR cells, fluo-8 calcium fluorescence, EC20 TRH enhancement; enhancement, % at 2 µM; hit rate 0.66% among 360,000; AID 493056; in the data active = enhancement above about 30%; also: 0% is about no effect
#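 TRHR-expressing cells loaded with fluo-8 calcium dye were read kinetically (ex 480/em 530) during compound addition, then stimulated with an EC20 of TRH (10 nM final). Enhancement of the Gq-mediated intracellular calcium response was scored.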
# Active calls of the source: *; . = not tested or not shown; ! = not active in a repeat. Rule as the data show it, unless noted: active = activation above about 30%; inactive = the rest.
SMILES,D1 PAM,D1 antag,TRHR ag,D1 ag,GRP78 ERSR act,TRHR enhancer
O=C(COC(=O)c1n[nH]c2ccccc12)NCCc1ccc(Cl)cc1,.,-30*,-1,20,-4%,3
Cc1ccc(NS(=O)(=O)c2ccc(C(=O)NCC(c3ccco3)N(C)C)cc2)cc1 (configuration not stated),-7,-31*,5,53*,-5%,6
O=C(c1ccc(NS(=O)(=O)c2ccccc2)cc1)N1CCCC1,-1,-20,0,2,6%,1
NC[C@H](Cc1ccccc1)NCCCCC1CCCCC1,-1,.,0,-4,-6%,2
COC(=O)C(Sc1nc(C)cc(C)c1C#N)c1ccccc1 (configuration not stated),-7,-32*,-1,6,-1%,-5
Cc1ccc(Cn2nc(C)c(NC(=O)c3cc(C)no3)c2C)cc1,.,-78*,0,2,0%,-2
O=C(c1ccc(Cl)cc1)N1CCCC(C(=O)N2CCCCC2)C1 (configuration not stated),-4,16,0,2,-1%,-4
COc1ccccc1C(=O)NC(=O)COC(=O)C1(C)CC1(Cl)Cl (configuration not stated),-10,-6,0,0,-2%,-3
O=c1[nH]/c(=C/c2ccc3c(c2)OCO3)c(=O)[nH]/c1=C/c1ccc2c(c1)OCO2,.,.,.,.,-2%,.
CN(C)CCNC(=O)c1ccc2c(c1)NC(=O)C(CS(=O)(=O)Cc1cccc(Br)c1)N2 (configuration not stated),0,1,0,-2,-3%,3
COc1ccc(-n2c(C)cc(/C=C/c3nc(O)c([N+](=O)[O-])c(=O)[nH]3)c2C)cc1,-4,-54*,0,1,-3%,8
CO[C@@H]1/C=C\CC(=O)N2CCC[C@@H]2C(=O)OC[C@H](C)C(=O)OC[C@H]1C,.,.,.,.,-6%,.
COc1ccc(C(CNC(=O)c2ccccc2C)N2CCCC2)cc1 (configuration not stated),-2,5,1,1,-4%,8
CCOC(=O)c1ccc(N2C(=O)c3n[nH]c(-c4ccco4)c3C2c2cccc(O)c2)cc1 (configuration not stated),6,35,1,2,-10%,19
O=C(Cc1ccc(Cl)cc1)Nc1ccc(S(=O)(=O)N2CCOCC2)cc1,1,29,2,34*,-7%,10
Cc1ccc(N2/C(=N/c3nc(C)cc(C)n3)NC(=O)CC2C(=O)O)cc1 (configuration not stated),2,-4,1,2,-2%,-6
Cc1cccc(NC(=O)C2CCN(c3nccc(C)n3)CC2)c1,-9,-35*,0,2,-3%,-5
CC(C)CNS(=O)(=O)c1cc2c3c(c1)CCC(=O)N3CCC2,0,1,0,10,-3%,-2
CC1CCN(C(=O)c2cc(S(=O)(=O)N3CCCCC3)c[nH]2)CC1,-9,-33*,0,2,-3%,0
Cc1cc2c(s1)c1cnn(Cc3c(Cl)cccc3Br)c(=O)c1n2C,5,20,1,0,.,-1
COC(=O)c1c(C)sc(-c2c(-c3cccc(Cl)c3)[nH]c3c2c(=O)[nH]c(=O)n3C)c1O,-1,5,36*,62*,.,-2
Cc1ccc(S(=O)(=O)N(C)c2ccc(OCc3cccc(C)c3)cc2)cc1,-1,12,3,38*,-2%,-8
CC(C)(C)OC(=O)N1CCC(c2c(C(=O)N3CCN(c4ccccn4)CC3)cnn2-c2ccccc2Cl)CC1,-5,-2,-1,0,-2%,9
CCOc1ccccc1NC(=O)COC(=O)Cc1ccsc1,-3,2,-1,3,-3%,-3
COCCNC(=O)C1CC(c2ccc(C(F)(F)F)cc2)=NO1 (configuration not stated),.,.,.,.,0%,.
SMILES,D1 PAM,D1 antag,TRHR ag,D1 ag,GRP78 ERSR act,TRHR enhancer
O=C(Nc1ccccc1F)c1cnc(N2CCCCC2)c2ccccc12,-2,16,0,0,-3%,2
Cc1ccc(-c2noc(-c3ccoc3C)n2)cc1,7,-8,-1,104*,7%,0
CC(C)(C)c1cc(NC(=O)CSc2nnc(N)s2)n(-c2ccccc2)n1,4,-35*,0,3,-5%,0
O=C(NCC1COc2ccccc2O1)c1ccc(F)c(S(=O)(=O)N2CCOCC2)c1 (configuration not stated),-1,-10,0,8,-6%,-2
O=C(Cc1ccc(OCCCc2ccccc2)cc1)NO,.,.,.,.,-5%,.
CCCOC(=O)c1ccc(NC(=O)c2cc(OC)c(OC)c(OC)c2Br)cc1,-6,-36*,1,1,-1%,3
Cc1nn(CCCC(=O)NCCc2ccc(Cl)cc2)c(=O)c2nn(-c3ccccc3)c(C)c12,-3,-33*!,0,-1,-2%,8
CN1CCc2c(sc3nc(SCC(=O)NCc4ccco4)n(-c4ccccc4)c(=O)c23)C1,-8,-33*,0,3,1%,-6
c1csc(-c2noc(COc3ccc4c(c3)CCCC4)n2)c1,-2,-39*,0,27,8%,10
CCOc1ccc(NS(=O)(=O)c2ccc3c(c2)N(C(C)=O)CC3)cc1,-5,-32*,1,8,-3%,13
Cc1ccc(C)c(NC(=O)C(=O)NCCc2c[nH]c3ccccc23)c1,-12,8,0,2,3%,8
Cc1cccc(N2CCN(Cc3nc(-c4ccccc4Cl)oc3C)CC2)n1,-7,-31*,0,1,-3%,-5
Cc1nn(Cc2cccc(C(=O)NN)c2)c(C)c1Cl,-5,7,0,2,-1%,1
Oc1nc(Nc2cccc(Cl)c2)sc1/C=C1\C=Nc2ccccc21,1,-16,1,3,-3%,4
O=C1c2ccc(Oc3ccc([N+](=O)[O-])cc3)cc2C(=O)N1CCCO,3,-37*,0,7,-2%,4
Cc1ccc(-c2cc(C(=O)N3CCCCC3)c3ccccc3n2)cc1C,3,43,0,35*,5%,7
O=C(CCCSc1nnnn1-c1cccc2ccccc12)c1ccc(F)cc1,-6,-47*,0,62*,-5%,5
Cc1ccc(OCCNC(=O)c2cccc(S(=O)(=O)NCc3ccccc3)c2)cc1,-2,-35*,0,41*,-5%,8
O=C(O)CCCN1C(=O)/C(=C/c2ccc(-c3nc4ccccc4s3)o2)SC1=S,11,56,2,53*,-2%,17
